High-throughput results deposited in PubChem by Johns Hopkins Ion Channel Center.
KCNQ2 inh: KCNQ2 (rat) channel inhibition | O88943 | CHO-K1 KCNQ2, FluxOR thallium flux, 20 min; hits give low values | B-score at 10 µM | hit rate 1.1% among 310,000 | AID 2156;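 active = fluorescence ratio B-score at most minus 3 library SDs, with starting brightness B-score within 2 library SDs, cut at about -5.5 in these data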
KCNQ2 pot: KCNQ2 (rat) channel potentiation | B-score at 10 µM | O88943 | CHO-K1 KCNQ2, FluxOR thallium flux fluorescence; hits give high values | hit rate 0.54% among 310,000 | AID 2239;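 active = fluorescence ratio B-score at least 3 SD of library B-scores, with initial fluorescence B-score within 3 of them, cut at about 5.3 in these data; same plate scores as AID 2156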;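 note: B-score of peak minus minimum over baseline fluorescence ratio after K+ and Tl+ stimulus; positive B-score means potentiation of KCNQ2 with more thallium influx and brighter signal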
Each line names hits and unclear results; the compound was inactive in the other large screens. Compounds with a hit are over-represented: about 1.6% of the library has one in this group of screens.

O=S(=O)(c1ccc(Cl)cc1)N1CCN(S(=O)(=O)N2CCCCCC2)CC1	none (no result: KCNQ2 pot)
CCc1ccc(OC(C)C(=O)Nc2ccc(S(=O)(=O)Nc3nccs3)cc2)cc1 (stereo not drawn)	none
Cc1ccc2[nH]c(=O)c(C(c3nnnn3C3CCCC3)N3CCCc4ccccc43)cc2c1 (stereo not drawn)	none
Cc1c(OCC(=O)N[C@@H](Cc2ccccc2)C(=O)O)ccc2c1oc(=O)c1ccccc12	none (no result: KCNQ2 pot)
COC(=O)CC1(C(=O)OC)Oc2ccccc2C(=O)N1c1ccc(F)cc1F (stereo not drawn)	none
Cc1cc(C(=O)CSc2nc3ccccc3[nH]2)c(C)n1CC1CCCO1 (stereo not drawn)	KCNQ2 inh -5.6
CCOc1ccc(OCc2ccc(C(=O)N3CCc4ccccc4C3)o2)cc1	KCNQ2 inh -6.1
COc1ccc(/C=C2\C(=O)ON=C2c2ccccc2)cc1	none (no result: KCNQ2 pot)
COc1cc(OC)cc(C(=O)N2CCN(C(=O)c3cccs3)CC2)c1	none (no result: KCNQ2 pot)
O=C(CNC(=O)c1ccc(F)cc1)c1ccc(Cl)cc1	none (no result: KCNQ2 pot)
O=C(CCc1ccccc1)Nc1ccc(NC(=O)c2ccco2)cc1	none
CCC(=O)NCC(c1cccs1)N1CCOCC1 (stereo not drawn)	none
O=C(Nc1nc(=S)ss1)c1ccc(Cl)cc1Cl	KCNQ2 pot 17
COc1ccc(CCNc2ncnc3[nH]ncc23)cc1OC	none (no result: KCNQ2 pot)
COc1ccc(S(=O)(=O)NCc2ccc(C(=O)NCCCN3CC(C)CC(C)C3)cc2)cc1 (stereo not drawn)	none (no result: KCNQ2 pot)
CC1(C(=O)c2ccccc2)C2c3c(ccc4ccccc34)OC(=O)C21C(=O)N1CCOCC1 (stereo not drawn)	KCNQ2 inh -7.9
COC(=O)C1C/C(=N\NS(=O)(=O)c2ccc(C)cc2)c2ccsc2C1 (stereo not drawn)	none
CC(C)CN(C(=O)COc1ccc(-c2nnco2)cc1)C1CCS(=O)(=O)C1 (stereo not drawn)	none (no result: KCNQ2 pot)
COc1cc(C(=O)OC2CC3CCC2(C)C3(C)C)ccc1OC(C)=O (stereo not drawn)	KCNQ2 inh -5.7
Cc1ccc(C(=O)NNC(=O)c2ccc(-n3cncn3)c([N+](=O)[O-])c2)cc1	none
CCOC(CNC(=O)CN1C(=O)COc2ccc(S(=O)(=O)N3CC(C)CC(C)C3)cc21)OCC (stereo not drawn)	none
Cc1ccc(N2C(=O)N(CC(=O)NC(N)=O)C(=O)C2C)cc1 (stereo not drawn)	none
O=C(Nc1ccccc1C(=O)NC(Cc1ccccc1)C(=O)NC1CCCCC1)c1ccccc1 (stereo not drawn)	KCNQ2 inh -7.2
COc1cc(NC(=S)NCCc2c[nH]c3ccccc23)c(OC)cc1Cl	none (no result: KCNQ2 pot)
C/C(=N\OCC(=O)Nc1cc(C)cc(C)c1)c1ccc2c(c1)OCCO2	none (no result: KCNQ2 pot)
Cc1ccc(C)c(C(=O)CCC(=O)NCc2ccc(Cl)cc2)c1	KCNQ2 inh -6
Cn1c(N2CCN(C(c3ccccc3)c3ccccc3)CC2)nc2ccccc21	KCNQ2 inh -12
COc1ccc2o/c(=N\O)c(C(=O)Nc3ccc(C)cc3)cc2c1	KCNQ2 inh -10.3
O=C(OC1CCN(c2ncc(C(F)(F)F)cc2Cl)CC1)c1ccccc1	none (no result: KCNQ2 pot)
NC(=O)Cn1c(=O)n(Cc2ccccc2)c(=O)c2cccnc21	none
COC(=O)c1cc(C(=O)OCC(=O)NC(=O)c2ccccc2)cc([N+](=O)[O-])c1	none
CCOc1ccc(NC(=O)CCC(=O)c2ccc(F)cc2)cc1	none
O=C(CCc1nc2ccccc2[nH]1)Nc1ccccc1F	KCNQ2 pot 6.57
O=c1c2ccccc2[nH]c(=S)n1CCC1=CCCCC1	KCNQ2 pot 8.45
COc1cccc(-c2cc(C(=O)NC3CCCC3)c3ccccc3n2)c1	none (no result: KCNQ2 pot)
O=C(CSc1nncs1)N1c2ccccc2Sc2ccccc21	none
CC1CN(c2cnn(C(C)C)c(=O)c2Cl)CC(C)O1 (stereo not drawn)	none
COc1ccc(N2CCN(Cc3nc(-c4ccccc4)no3)CC2)cc1	none (no result: KCNQ2 pot)
CCC(C)(C)n1nnnc1C(c1cc2ccc(OC)cc2[nH]c1=O)N1CCc2ccccc21 (stereo not drawn)	KCNQ2 inh -6.11
COc1ccc(C)cc1NC(=O)NNC(=O)C(C)Oc1ccc(F)cc1Cl (stereo not drawn)	none
O=C(Nc1ccncc1)Nc1cccc(F)c1	none (no result: KCNQ2 pot)
Cc1[nH]c2ccc(C(=O)N3CCN(c4ccccc4Cl)CC3)cc2c1C	KCNQ2 inh -6.5
C/C(=N\NC(=S)NCCc1ccccc1)c1ccc(O)cc1O	none
Cc1cccc(C(=O)NCC(=O)NC(C)c2ccc(-n3ccnc3)cc2)c1 (stereo not drawn)	none
CCCCCNC(=O)c1ccc2c(=O)[nH]c3c(C(=O)NCC4CCCO4)sc(=S)n3c2c1 (stereo not drawn)	KCNQ2 inh -5.7
Cc1cccc(CC(=O)Nc2sc(C(C)C)cc2C(=O)N2CCOCC2)c1	none
CS(=O)(=O)c1ccccc1C(=O)N(CCc1ccccc1)Cc1ccccc1	KCNQ2 inh -5.6
COc1cccc(NC(=O)CCc2c(C)nc3nc(CNC(=O)c4cccc(F)c4)nn3c2C)c1	none
